Compound activity as filed in PubChem.
Pf Dd2 growth: inhibitors of Plasmodium falciparum Dd2 growth; P. falciparum Dd2 growth, SYBR Green, 72 h; 120,000 compounds, 4.3% hits; Potency, µM (doses to about 28.9 µM), for the others: at the highest dose activity, negative = inhibition, most hits filed as inhibitors; active means well fitted inhibition curve with a large enough effect;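 further: plate controls were DMSO vehicle for no effect and reference drug for full effect; nearly all actives have a fitted effect of over 65% in size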
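Readout: SYBR Green fluorescence, 485 nm excitation, 535 nm emission, after ~16 h lysis at 37C. Before that, Dd2-infected red cells (2.5% hematocrit) grew 72 h with compound, 29 uM top final concentration.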
Active calls of the source: *; i = inactive; [ ] = remark or other dose. The sample as a whole holds a higher share of hits than the screen did. Potency means the concentration at half of the fitted maximal effect.

SMILES	Pf Dd2 growth
Cc1nnc2n1C(C)CN(C(=O)CCn1cnc3ccccc3c1=O)C2 (centres undefined)	5.6%
CC(=O)N1CCC(N2CC[C@@H](CO)N(C)c3nc(C)ccc3C2)CC1	i
COc1ccc(CN2CCNC(=O)C2CC(=O)NCc2ccco2)c(F)c1 (centres undefined)	6.0%
C[C@]1(CO)[C@H]2Cc3sc(NC(=O)c4c(F)cccc4F)nc3[C@@H](CC(=O)NC3CCCC3)[C@]2(C)CC[C@H]1O	5.01µM*
CC(C)c1nc2c(c(-c3ccc(O)cc3)n1)CN(Cc1ccccc1)CC2	-4.9%
COc1ccc(Cl)cc1-c1ccc2c(c1)C(=O)N1CCN(C(=O)C3CCCCC3)C[C@@H]1C(=O)N2	i
c1ccc([C@@H]2C[C@H]2c2nc(C3CCOCC3)n[nH]2)cc1	-29.8%
COc1ccc(-c2[nH]nc3ncc(C(=O)NCC(C)C)nc23)c(C)c1	i
COc1ccc(CC(=O)N2CCC(Nc3nccnc3OC)CC2)cc1	-13.9%[5.79 µM]
CCn1cc(CN2CCN(C(=O)Cc3c(C)noc3C)CC2)ccc1=O	35.0%
CCOC(=O)c1ccccc1NC(=O)c1cc2ccc3cccnc3c2[nH]1	-14.4%
CS(=O)(=O)N1CCCC1c1noc(CCC(=O)NC2CC2)n1 (centres undefined)	57.0%
CCCOc1ccc(CNC(=O)CN2CC3CC(C2)[C@H]2CCCC(=O)N2C3)cc1 (some centres undefined)	-24.4%
COc1ccc(NC(=O)c2c(NCc3cccc(OC)c3)sc3c2CCCC3)cc1	10µM*
CN1C(=O)C(c2ccccc2)CC12CCN(C(=O)C1CCC(O)CC1)CC2 (centres undefined)	-11.6%
CC(C)c1noc(C2CCCN(Cc3cccnc3)CCC(=O)NCC2)n1 (centres undefined)	0.1%
CC(C)CN1CCCC(c2nc3ccc(F)cc3c(=O)[nH]2)C1 (centres undefined)	5.01µM*
C[C@@H](NC(=O)C[C@@H]1c2nc(NC(=O)CC(C)(C)C)sc2C[C@@H]2[C@](C)(CO)[C@H](O)CC[C@]21C)c1ccccc1	11.2µM*
Cc1ccc(C2Cn3nnc(C(=O)N4CCC(C(=O)NCc5ccccc5F)CC4)c3CO2)cc1 (centres undefined)	-9.8%
Cc1cc(-c2nc3ncccc3o2)ccc1NC(=O)COc1ccccc1C	2.4%
CCc1ccc(C(=O)NC2CCN(c3cc(-c4cccs4)[nH]n3)C2)cc1 (centres undefined)	i
Cc1cc(C)n2nc(C(=O)N[C@H](c3ccccn3)C3CC(O)C3)nc2n1 (some centres undefined)	-9.7%
CN(C)CC1(COc2ccc(S(C)(=O)=O)cc2)C[C@@H](O)[C@@H](O)C1 (some centres undefined)	-4.7%[44.1 µM]
NCc1ccc(-c2cccc(Cl)c2)cc1	10µM*
Cc1cnc(C(=O)NC2C[C@H]3CC[C@@H](C2)N3C(=O)c2ccccc2)cn1 (some centres undefined)	-15.5%
SMILES	Pf Dd2 growth
CCOC(=O)N1CCN(C(=O)c2ccc3c(c2)N(Cc2ccccc2F)C(=O)c2ccccc2S3=O)CC1 (centres undefined)	i
CCN1c2cc(C(=O)N3CCN(c4ccc(OC)cc4)CC3)ccc2C(=O)N2CCCCC21 (centres undefined)	-9.7%
Cc1ccc(NC(=O)Cn2c(-c3cnccn3)nc(C)c(CCO)c2=O)cc1	-1.8%
O=C(CCc1cc2ccccc2[nH]c1=O)NCCN1CCc2ccccc2C1	3.16µM*
COc1ccc(C(Nc2ccccn2)c2ccc3ccc(C)nc3c2O)cc1C (centres undefined)	21.1%
COc1ccc(-c2nc(C3CC3)nc3c2CCN(Cc2cc(C)on2)CC3)cc1	2.51µM*
COc1cc(NC(=O)N[C@H]2CO[C@H]3[C@@H]2OC[C@@H]3Nc2nccc(-c3ccc(N(C)C)cc3)n2)cc(OC)c1	12.6µM*
CCn1nccc1C(=O)N1CCC2(CC1)NC(=O)N(c1cccc(F)c1)N2	24.6%
COc1ccc(Nc2ncc(C(=O)N3CCN(c4ccc(OC)cc4)CC3)c3ccccc23)cc1	i
Cc1ccc(-n2nc(C)c([C@H]3C=C[C@@H](O)C3)c2C)cc1Cl	i
CCn1cc(S(=O)(=O)N2CCC(Cc3ncc(C)n3Cc3ccc(F)cc3)CC2)cn1	-31.6%
CC(C)c1ccc(CC(=O)N2CCCc3ncc(C(=O)NCCc4ccccc4)cc32)cc1	i
CCOC(=O)C1CCCN(C(=O)Cn2ncc3c4ccccc4n(Cc4ccccc4)c3c2=O)C1 (centres undefined)	0.1%
COCc1cc(C[C@@H]2CC[C@H](O)[C@@H](CNCc3cccc(OC)c3)O2)no1	-2.7%[44.1 µM]
O=C(CCn1cncn1)N1CCOC(CC(c2ccccc2)c2ccccc2)C1 (centres undefined)	-9.3%
CCC(O)c1nc2ccccc2n1Cc1cc(C)ccc1C (centres undefined)	11.2µM*
COCCC(=O)N[C@@H]1CN(Cc2cccnc2)C[C@H]1CN(C)C	i
COc1ccc(C(=O)N2CCCC2c2nc(CCOCC3CC3)no2)cc1 (centres undefined)	-26.4%
CCOc1ccccc1C(=O)NC1CCCN(c2cc(-c3ccc(F)cc3)[nH]n2)C1 (centres undefined)	-8.1%
COCCCNc1nc2c([S+](=O)([O-])c3ccncc3)nnn2c2ccccc12	-22.4%
N#Cc1cc(CN2CCCC(C(=O)Nc3cccc(-c4ccc(F)cc4)c3)C2)c[nH]1 (centres undefined)	10µM*
CCC(C)NC(=O)CSc1c2c(nc3cc(Cl)ccc13)CCCC2 (centres undefined)	-9.1%
COCCn1c(=O)c2c(n1Cc1ccccc1)CN(Cc1cccnc1OC)CC2	-16.0%[44.1 µM]
COc1ccc(CC(=O)Nc2ccc([C@@H](O)[C@H]3COCC(=O)N3Cc3ccccc3OC)cc2)cc1	-1.7%
COc1ccc(C(=O)N2CCC3(Cc4ccccc4NC3=O)C2)cc1 (centres undefined)	i
SMILES	Pf Dd2 growth
CCOCCc1nnc(NC(=O)C(=O)c2cc(C)n(-c3ccc(C)cc3C)c2C)s1	84.2%
COc1ccc(C(=O)N2CCCCCC2c2nnc(-c3ccccc3)o2)cn1 (centres undefined)	-12.8%
Cc1nnsc1C(=O)N[C@H]1CCN(C(=O)COCC(=O)O)[C@H](C(=O)N[C@H](CC(C)C)C(N)=O)C1	-3.1%
Cc1ccc(O)c(-c2n[nH]c3c2C(c2ccccc2F)N(Cc2ccco2)C3=O)c1 (centres undefined)	4.47µM*
O=C1NCc2ccccc2CC12CCCN2C/C=C/c1ccccc1 (centres undefined)	-25.3%
CC(C)=CCC1(CO)CCCN(c2ncccc2C(=O)N2CCCC2)C1 (centres undefined)	-7.7%
Cc1nc(-c2c3n(c(=O)n(Cc4cc(F)ccc4F)c2=O)CCCCC3)no1	6.5%
COC(=O)Cc1c(C)c2ccc3c(c2oc1=O)CN(Cc1ccc(C)cc1)CO3	11.2µM*
O=C(Cc1ccc(Cl)cc1)Nc1ccc2oc(-c3ccccc3F)nc2c1	i
CCOc1ccc(Cn2c(CNS(=O)(=O)c3c(C)cc(C)cc3C)nc3cccnc32)cc1	i
CCOc1ccc(-c2nnc(SCC(=O)Nc3ccc(C)cc3C)o2)cc1	15.5%
O=C(NC1CCCCC1)[C@@H]1C[C@@H](O)CN1C1CCN(C(=O)c2cccnc2)CC1	10.9%
